Screening results: PubChem, National Center for Advancing Translational Sciences (NCATS)
TDP1 inh = inhibitors of human tyrosyl-DNA phosphodiesterase TDP1; actives 0.28% (n = 350,000); AID 485290; Potency, µM (top dose mostly 130 µM), for inactives: at the top dose activity change, negative = inhibition, actives largely listed as inhibitors; Q9NUW8; recombinant TDP1, AlphaScreen DNA substrate cleavage; further: potency means the concentration at half of the fitted maximal effect; on the % scale 0 is the no-effect control and ±100 the full control effect; nearly all actives have a fitted effect of over 40% in size
Target sequence (Q9NUW8 whole entry, looked up): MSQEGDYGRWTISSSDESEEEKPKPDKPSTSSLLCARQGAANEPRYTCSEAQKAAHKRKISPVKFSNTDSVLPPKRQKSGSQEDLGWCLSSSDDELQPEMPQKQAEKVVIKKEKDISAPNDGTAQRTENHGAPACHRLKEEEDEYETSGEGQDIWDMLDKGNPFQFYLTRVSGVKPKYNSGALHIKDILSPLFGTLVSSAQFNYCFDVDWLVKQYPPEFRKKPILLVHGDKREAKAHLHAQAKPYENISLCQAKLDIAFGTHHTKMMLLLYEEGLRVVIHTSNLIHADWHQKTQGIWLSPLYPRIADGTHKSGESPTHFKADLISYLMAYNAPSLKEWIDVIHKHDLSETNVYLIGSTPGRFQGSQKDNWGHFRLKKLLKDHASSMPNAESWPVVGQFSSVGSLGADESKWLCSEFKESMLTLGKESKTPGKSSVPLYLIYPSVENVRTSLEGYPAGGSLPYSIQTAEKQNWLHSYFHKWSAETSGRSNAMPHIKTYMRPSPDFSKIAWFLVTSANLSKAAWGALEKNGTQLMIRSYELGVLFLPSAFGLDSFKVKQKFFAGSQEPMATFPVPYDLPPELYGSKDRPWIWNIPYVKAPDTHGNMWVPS
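Steps: enzyme plus compound, 15 min RT; add biotin/phosphotyrosine-FITC oligonucleotide (15 nM final), react 5 min; add donor/acceptor beads (10 ug/ml final), 10 min; read AlphaScreen. Tdp1 at 1 nM final.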
TGFb SMAD3 inh = blocks TGF-b signaling. HepG2 CAGA-GFP TGF-b/SMAD3 reporter, GFP fluorescence, 18 h; TGF-beta stimulated, 500 pg/mL final. Potency, µM (titrated, usually from 46.1 µM), inactives show at the highest dose activity, negative = inhibition, actives largely listed as inhibitors. actives 1.2% (n = 410,000). AID 588855; further: potency means the concentration at half of the fitted maximal effect; on the % scale 0 is the no-effect control and ±100 the full control effect; nearly all actives have a fitted effect of over 65% in size
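First, reporter cells (HEPG2 CAGA-GFP) rested 2 h at 37 degrees C. Next, compounds were pinned in and TGF-beta added to 500 pg/mL final. After 18 h, GFP was imaged per cell and summed per well.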
HepG2 viability = HepG2 cytotoxicity, counter-screen for TGF-b inhibitors | HepG2 CAGA-GFP viability, ATP luminescence, 18 h | Potency, µM (doses to about 46.1 µM), without a hit: at the highest dose activity change, negative = cytotoxicity, usual class: cytotoxic | actives 0.76% (n = 410,000) | AID 588856; further: potency means the concentration at half of the fitted maximal effect
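CellTiter-Glo luminescence gave cytotoxicity after 18 hours at 37 degrees C. The cells were HepG2 CAGA-GFP in 1% FBS DMEM, stimulated with 500 pg/mL TGF-beta after compound addition. %Activity was normalised to no-cell wells (complete cell-killing) and DMSO (no toxicity), and curves were fitted and classified.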
TDP1 cell noCPT = qHTS for Inhibitors of human tyrosyl-DNA phosphodiesterase 1 (TDP1): qHTS in cells in absence of CPT; DT40 Tdp1-/- hTDP1 cells, no CPT, ATP luminescence, 48 h; Potency, µM (doses to about 46.2 µM), inactives show at the top dose activity change, negative = growth inhibition, actives largely listed as inhibitors; actives 15% (n = 420,000); AID 686978, 2013; further: potency means the concentration at half of the fitted maximal effect; on the % scale 0 is the no-effect control and ±100 the full control effect; nearly all actives have a fitted effect of over 55% in size
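Stably hTDP1-transfected Tdp1-null chicken DT40 cells were treated with library compounds minus camptothecin and grown for at least 48 hr at 37 °C, after which cellular ATP was quantified by luminescence.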
IL1B secr inh = inhibitors of inflammasome signaling (IL-1 beta secretion) | AID 743279 | THP-1 LPS/ATP IL-1B secretion, AlphaLISA, 16 h; hits give low values | actives 4.7% (n = 360,000) | activity change, % at 57.5 µM; in the data active means activity change below about -50%; inconclusive means mostly about -30% to -49%; further: on the % scale 0 is the no-effect control and ±100 the full control effect
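THP-1 cells pretreated 1 hr with compounds (up to 57.5 uM final), then stimulated with LPS (250 ng/mL final) plus ATP (1.25 mM final); secreted IL-1B measured by AlphaLISA after 16 hr, decreased signal indicating inhibition.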
DT40 TDP1 CPT = DT40-hTDP1 cell growth loss with CPT | actives 12% (n = 420,000) | AID 686979 | Potency, µM (series often up to 46.2 µM), for inactives: at the top dose activity change, negative = growth inhibition, usual class: inhibitors | chicken DT40 Tdp1-/-;hTDP1 cells + 20 nM CPT, ATP luminescence, 48 h; further: potency means the concentration at half of the fitted maximal effect; on the % scale 0 is the no-effect control and ±100 the full control effect; nearly all actives have a fitted effect of over 55% in size
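Chicken DT40 Tdp1-/- cells complemented with human TDP1, 400 cells/well, exposed to compounds plus 20 nM camptothecin for at least 48 h at 37 C; viability read as ATP content by CellTiter-Glo luminescence.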
The depositor's hits bear a star; ? = inconclusive; · = no result shown; [ ] = dose if it differs, or a comment. Compounds with a hit are over-represented: about 19% of the library has one in this group of screens. Unless noted, the call rests on the fitted dose curve; in most records, active means well fitted curve in the direction sought with a large enough effect; inconclusive means small, poorly fitted or top-dose-only effect, or another doubt; inactive means no such curve, though single readings can be large; an effect the other way counts as inactive or inconclusive.

SMILES	TDP1 inh	TGFb SMAD3 inh	HepG2 viability	TDP1 cell noCPT	IL1B secr inh	DT40 TDP1 CPT
NS(=O)(=O)c1ccc(CCNc2nn3c(-c4cccc(OC(F)(F)F)c4)cnc3s2)cc1	·	?	-23.5%	13µM*	-83.5*	11.6µM*
COc1cccc(NC(=S)NCCc2ccccn2)c1	0.0%	4.6%	8.7%	0.6%	-2.3	1.0%
O=C(NCc1ccco1)c1ccccc1-c1nc(-c2ccccc2)no1	6.0%	-18.7%	2µM*	-28.9%	-5.3	?
Cc1cc(C2=CC(=O)C[C@H](c3ccc4c(c3)OCO4)C2)ccc1F	0.1%	?	-18.9%	-27.9%	-51.0*	-18.4%
COc1ccccc1CNC(=O)C(=O)NCC(c1cccs1)S(=O)(=O)c1ccccc1 (centres undefined)	-5.2%	-4.4%	-32.3%	16.4µM*	·	?
COc1ccc(OC)c(NC(=O)c2oc(=O)c3ccccc3c2-c2ccccc2)c1	4.7%	8.1%	-6.0%	20.6µM*	·	?
COc1ccc(-c2noc(N3CCC(C(=O)Nc4ccccc4OC)CC3)n2)cc1	·	-23.0%	-31.3%	?	-25.4	?
CC(C)Cc1nc2cc(NS(=O)(=O)N(C)C)cc(C(=O)N3CC4(C)CC3CC(C)(C)C4)c2n1C (centres undefined)	·	·	·	?	·	-7.9%[9.04 µM]
COC(=O)C1=CN(c2ccc(Oc3ccccc3)cc2)C(N)=C(C#N)C1c1cccc(OC)c1OC (centres undefined)	·	·	·	13µM*	35.0	14.6µM*
COc1ccc(NC(=O)CNC(=O)c2ccc([N+](=O)[O-])cc2)cc1	11.0%	-2.4%	9.7%	13.2%	16.0	6.6%
CC(C)OC1=CC(=O)OC(c2cccc(Cl)c2)C1 (centres undefined)	·	·	·	-12.9%	-14.1	-21.9%
Cn1c(=O)n(C)c2cc(N3CCCCC3)c(NC(=O)c3cccc(Cl)c3)cc21	2.5%	6.1%	-5.0%	-25.5%	35.6	?
CSc1ccccc1C(=O)NCC1Cc2cc(F)cc(-c3cnccn3)c2O1 (centres undefined)	·	·	·	?	·	20.6µM*
Brc1ccc(-c2ccccc2)cc1	-12.0%	20.1%	-0.8%	-13.6%	-15.0	-13.9%
CCOC(=O)c1c(NC(=O)CN2C(=O)NC(C)(c3ccc(OC(F)F)cc3)C2=O)sc(C)c1C (centres undefined)	5.4%	0.0%	-10.1%	16.4µM*	?	20.6µM*
COc1ccc(CC(=O)NCC(c2cccs2)S(=O)(=O)c2ccc(C)cc2)cc1 (centres undefined)	5.2%	-9.9%	-14.7%	25.9µM*	·	?
CCC(=O)N1CCc2cc(Br)cc(S(=O)(=O)CCC(=O)Nc3ccccc3C)c21	-2.9%	-0.1%	-4.3%	-20.7%	·	-14.6%
COc1ccc(N/N=C(\C#N)C(N)=O)cc1	5.7%	-15.1%	10.1%	-1.3%	-14.7	11.0%
CCOc1ccc(CCNC(=O)C2CCN(Cc3nc(-c4ccc(OC)c(OC)c4)oc3C)CC2)cc1OCC	5.8%	6.7%	-21.2%	-7.1%	·	-1.2%
O=C(CSC1=NS(=O)(=O)c2cc(F)ccc2N1)Nc1cccc(F)c1	4.2%	-29.8%	0.8%	-0.2%	8.3	13.7%
